High-throughput results from PubChem BioAssay.
BJeLR viability: kills HRASV12-expressing BJeLR cells; BJeLR (HRASV12) viability, CellTiter-Glo ATP luminescence, 48 h; inhibition, % (concentration not given with the values); 0.17% of 300,000 active; in the data active means inhibition above about 50%
SARS 3CLpro inh-1: SARS-CoV 3CLpro protease inhibition | P0C6X7 | recombinant SARS-CoV 3CLpro, quenched FRET peptide cleavage | inhibition, % at 6 µM | 0.14% of 290,000 active | AID 1706; in the data active means inhibition above about 12%
Mtb BioA inh: BioA (M. tuberculosis) enzyme inhibition; purified M. tuberculosis BioA enzyme, plate reader; inhibition, % at 9.99 µM; 0.096% of 360,000 active; AID 602481; in the data active means inhibition above about 40%
PfHsp40 yeast: restores yeast growth despite PfHsp40 toxicity | S. cerevisiae expressing PfHsp40, growth rescue, ATP luminescence | growth rescue, % at 12.5 µM | 0.68% of 340,000 active | AID 504582; in the data active means growth rescue above about 28%, passing the limit was not always enough;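 further: yeast W303a lacking pdr1 and pdr3 grown in galactose medium; growth measured after three days at 30 °C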
Y pestis TopoI: Y. pestis Topo-I inhibition via cleavage products; Y. pestis Topo-I cleavage product accumulation, plate reader; activity, % at 10 µM; 0.064% of 360,000 active; AID 504884; in the data active means activity above about 50%, passing the limit was not always enough
MazEF act: activators of E. coli MazEF toxin-antitoxin RNase; P0AE70; activation, % at 20 µM; FAM/BHQ RNA-DNA oligo cleavage fluorescence, 5 h; AID 504720; 0.32% of 350,000 active; in the data active means activation above about 50%
Target sequence (P0AE70 whole entry, looked up): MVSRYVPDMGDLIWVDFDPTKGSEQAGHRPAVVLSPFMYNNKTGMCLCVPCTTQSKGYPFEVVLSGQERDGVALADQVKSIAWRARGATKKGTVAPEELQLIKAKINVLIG
SARS 3CLpro inh-2: SARS 3CLpro inhibition, confirmation assay; shares compounds with SARS 3CLpro inh-1; inhibition, % at 6 µM; 36% of 380 active; AID 1879; QFRET protease activity assay; in the data active means inhibition above about 13%
Numbers without * were called inactive; · = no result shown. Only some compounds are listed: those with a hit (about 1.1% of all), similar ones and a draw of the others.

SMILES	BJeLR viability	SARS 3CLpro inh-1	Mtb BioA inh	PfHsp40 yeast	Y pestis TopoI	MazEF act	others
O=C([C@@H]1[C@@H](CO)[C@@H]2Cn3c(ccc(C4=CCCCC4)c3=O)[C@H]1N2)N1CCCCC1	·	·	-2	·	·	·
CCOC(=O)c1cc(-c2ccccc2)sc1N	2	59*	0	3	-14	11	SARS 3CLpro inh-2=33*
Cc1cc(NC(=O)CCC(=O)N(Cc2ccco2)C(C(=O)NC2CCCC2)c2ccccc2C)no1 (stereo not drawn)	1	2	1	1	-2	55*
COc1ccc(S(=O)(=O)N(C)C[C@H]2Oc3ccc(NC(=O)CCCN(C)C)cc3C(=O)N([C@@H](C)CO)C[C@@H]2C)cc1	·	·	-1	·	·	·
CCc1c(C)sc(NC(=O)Cc2ccccc2OC)c1C(=O)N1CCOCC1	7	13*	0	1	3	2	SARS 3CLpro inh-2=0
O=C(NCC1CCCCC1)[C@@H]1[C@@H](CO)[C@@H]2Cn3c(ccc(-c4ccccc4)c3=O)[C@H]1N2	·	·	-1	·	·	·
Cc1ccc(S(=O)(=O)/N=C2\C=C(Nc3cccc(C(=O)O)c3)C(=O)c3ccccc32)cc1	20	14*	6	0	-8	2	SARS 3CLpro inh-2=8
CO/N=C\CC(=O)Nc1ccc(Oc2ccccc2)cc1	16	4	6	0	4	5
CO[C@@H]1CN(C)C(=O)c2cc(NC(=O)Nc3ccccc3)ccc2OC[C@H](C)N(C(=O)CC2CC2)C[C@@H]1C	·	·	2	·	·	·
Clc1ccc(-c2nnc3sc(-c4ccc(Br)o4)nn23)c(Cl)c1	-20	-7	-2	-1	5	-63
COc1ccc(N(Cc2cc(=O)[nH]c3ccccc23)C(=O)CCl)cc1	49	16*	0	5	5	12	SARS 3CLpro inh-2=25*
C[C@@H]1CN([C@@H](C)CO)C(=O)c2cccc(NS(=O)(=O)c3cccs3)c2O[C@@H]1CN(C)Cc1ccncc1	·	·	-2	·	·	·
CCn1nc(NS(=O)(=O)c2ccccc2)c2cc3cc(C)ccc3nc21	6	12*	-2	1	3	7	SARS 3CLpro inh-2=1
C[C@@H](NC(=O)C[C@H]1C[C@H]2c3cc(NS(C)(=O)=O)ccc3O[C@H]2[C@@H](CO)O1)c1ccccc1	·	·	0	·	·	·
COc1ccccc1C1CCN(C(=O)c2ccccc2)CC1	-6	3	0	1	14	2
O=S(=O)(Nc1cc(F)ccc1F)c1cccc2nonc12	-9	13*	-2	1	2	8	SARS 3CLpro inh-2=-6
O=C(CCl)Nc1ccccc1C(=O)c1ccccc1	-1	13*	·	0	-1	-20	SARS 3CLpro inh-2=9
Cc1ccc(C(=O)c2c3ccccc3[n+]([O-])n2CCC(N)=O)cc1	5	33*	0	-1	4	9	SARS 3CLpro inh-2=36*
CCCNC(=O)C[C@@H]1CC[C@H]2[C@@H](COC[C@@H](O)CN2C(=O)C2CCOCC2)O1	·	·	-1	·	·	·
C[C@@H](NC(=O)C[C@H]1C[C@H]2c3cc(NC(=O)CC4CC4)ccc3O[C@H]2[C@@H](CO)O1)c1ccccc1	·	·	-1	·	·	·
O=C(NCc1ccccn1)Nc1ccccc1C(F)(F)F	-1	1	-1	-1	-3	12
N#CC(C#N)=Cc1ccc(-c2ccccc2)o1	8	2	·	·	·	·
CCCCN1CCCCC1C(=O)Nc1c(C)cccc1C (stereo not drawn)	·	·	-4	0	-1	4
CNc1oc(-c2ccc(Cl)cc2)nc1P(=O)(c1ccccc1)c1ccccc1	-6	13*	-1	0	-3	8	SARS 3CLpro inh-2=-1
C=CCC1c2cccc(C(=O)O)c2C(=O)N1c1cccc(OC)c1 (stereo not drawn)	5	2	26	1	-6	-9
SMILES	BJeLR viability	SARS 3CLpro inh-1	Mtb BioA inh	PfHsp40 yeast	Y pestis TopoI	MazEF act	others
CC[C@]12c3[nH]c4cc(-c5ccco5)ccc4c3CCN1C(=O)[C@@H](CC(=O)NCCCN(C)C)C[C@@H]2C(=O)N1CCN(C(=O)c2ccco2)CC1	·	·	0	0	-9	53*
Cc1nn(-c2ccccc2)c(N)c1C(c1ccccc1)c1c(C)nn(-c2ccccc2)c1N	-3	14*	·	2	11	-3	SARS 3CLpro inh-2=-1
COc1ccc(N(Cc2cc3ccccc3[nH]c2=O)S(=O)(=O)c2ccc(OC)cc2)cc1	7	16*	1	0	20	-3	SARS 3CLpro inh-2=6
C[C@H]1CN([C@@H](C)CO)C(=O)Cc2cc(NC(=O)Cn3cnnn3)ccc2O[C@H]1CN(C)Cc1ccc2c(c1)OCO2	·	·	6	·	·	·
C[C@H](CO)N1C[C@H](C)[C@@H](CN(C)C(=O)c2ccccn2)Oc2ncc(C3=CCCCC3)cc2C1=O	·	·	-2	·	·	·
CC[C@]12c3[nH]c4ccc(Cl)cc4c3CCN1C(=O)[C@@H](CC(=O)NCCCN(C)C)C[C@@H]2C(=O)N1CCN(C(=O)C2CC2)CC1	·	·	2	-2	-11	9
COc1cc2c(cc1OC)C(c1cc(Br)ccc1F)N(C(=O)CCl)CC2 (stereo not drawn)	58*	22*	1	0	32	11	SARS 3CLpro inh-2=34*
N/C(=N\S(=O)(=O)c1cc(C(F)(F)F)cc(C(F)(F)F)c1)c1ccc(Cl)cc1	-13	14*	·	9	5	-3	SARS 3CLpro inh-2=6
O=C(Oc1cccnc1)c1ccc(Cl)cc1	2	24*	0	1	2	14	SARS 3CLpro inh-2=34*
CCOC(=O)c1ccc(NC(=O)CN2C(=O)C(CC)SC(CC)C2=O)cc1 (stereo not drawn)	-1	13*	·	9	10	-3	SARS 3CLpro inh-2=-2
O=C(c1cccnc1)N1CCCCN2[C@H](CO)[C@H](c3ccc(C#Cc4cccnc4)cc3)[C@@H]2C1	·	·	-1	·	·	·
O=C(Nc1nc(-c2cccs2)cs1)c1ccc(Cl)cc1	-1	13*	4	6	-8	15	SARS 3CLpro inh-2=4
COc1ccc(NC(=O)CC2C(=O)NCCN2C(=O)Nc2ccc(C(F)(F)F)cc2)cc1 (stereo not drawn)	-15	13*	2	-1	-9	6	SARS 3CLpro inh-2=4
CCc1nnc(NS(=O)(=O)c2ccc(NC(=O)/C=C/c3ccc(F)cc3)cc2)s1	-5	13*	5	0	-2	-1	SARS 3CLpro inh-2=-2
C[C@H]1CN([C@@H](C)CO)S(=O)(=O)c2ccc(C#CCN(C)C)cc2O[C@@H]1CN(C)S(C)(=O)=O	·	·	-2	·	·	·
C/C=C(/C)C(=O)Nc1cccc(C2=NOC3(C2)C[C@H](C(N)=O)N(C(=O)c2ccccc2)C3)c1 (stereo partly drawn)	7	·	0	0	-4	5
Cc1cccc(N2C(N)=C(C#N)C(C#N)(C#N)C2c2ccccc2)c1 (stereo not drawn)	-3	14*	2	0	5	-2	SARS 3CLpro inh-2=4
COc1ccc(NC(=O)C(=O)N/N=C(\C)CC(=O)Nc2cc(C)ccn2)c(OC)c1	-1	-1	·	-1	-8	1
CCOC(=O)C1CCN(C(=O)c2ccc3c(c2)NC(=O)/C(=C\c2cccc(C)c2)S3)CC1	-1	13*	-1	1	8	6	SARS 3CLpro inh-2=1
Cc1cc(C)n(CC(=O)c2ccc(Br)cc2)c(=O)c1C#N	2	5	·	2	2	1
C[C@H](CO)N1C[C@H](C)[C@H](CN(C)C(=O)NC2CCCCC2)OCCCC[C@H](C)Oc2ccc(NS(=O)(=O)c3ccccc3)cc2C1=O	·	·	4	·	·	·
Cc1noc(C)c1NC(=O)N(C)C[C@@H]1OCCCC[C@H](C)Oc2ccc(NC(=O)c3ccncc3)cc2C(=O)N([C@H](C)CO)C[C@H]1C	·	·	0	·	·	·
